Several values for one entry are separate records, joined by “and”; a condition that tells them apart may be missing. Equal entries are not always repeated. Activity calls are given as the source filed them. The calls were made as follows: active = hit-call score of the fitted dose curve at least 0.9, where 1 is the maximum; inactive = score below 0.9.
Columns and labels:
[1] = ATG_ISRE_CIS: Attagene CIS-FACTORIAL HepG2 Assay for human Interferon Regulatory Factor 1 (IRF1) binding to an Interferon-Stimulated Response Element (ISRE) (AID 2282948); conditions: HepG2 ISRE cis-reporter (Attagene), mRNA transcription readout; actives raise or lower the signal
Procedure, shortened: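 Transiently transfected HepG2 cells carrying cis-element reporter units, dosed 24 hours. Reporter mRNA quantified by RT-PCR, fluorescent primer extension, HpaI digestion and capillary electrophoresis. Bidirectional fitting relative to DMSO.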

[2] = ATG_M_32_CIS: Attagene CIS-FACTORIAL HepG2 Assay for M32 Transcription Factor (Internal Marker) (AID 2282949); conditions: HepG2 Attagene cis-factorial M32 reporter, mRNA; actives raise or lower the signal;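 also: background control marker of the multiplexed CIS panel rather than a real target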
Procedure, shortened: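 Following 24 h chemical exposure of HepG2 cells transiently expressing cis-promoter reporter constructs, reporter transcript levels were determined by RT-PCR with fluorescent labelling and capillary electrophoresis, then fitted bidirectionally against DMSO.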

[3] = ATG_M_06_CIS: Attagene CIS-FACTORIAL HepG2 Assay for M06 Transcription Factor (Internal Marker) (AID 2282950); conditions: HepG2 Attagene CIS-FACTORIAL M06 internal marker reporter; actives raise or lower the signal
Procedure, shortened: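 Fluorescence-labelled RT-PCR products from cis-promoter reporter units, cut with HpaI and resolved by capillary electrophoresis, give the signal. Cells are human HepG2, dosed for 24 h. Serves as background control, fitted relative to DMSO.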

[4] = molecular target: Hypoxia-inducible factor 1-alpha (Homo sapiens) (UniProt Q16665); experiment: ATG_HIF1a_CIS: Attagene CIS-FACTORIAL HepG2 Assay for human Hypoxia Inducible Factor 1 (HIF1A) (AID 2282951); conditions: HepG2 Attagene cis-factorial HIF1a reporter transcription; actives raise or lower the signal
Hypoxia-inducible factor 1-alpha (Homo sapiens), sequence (Q16665 whole entry, looked up): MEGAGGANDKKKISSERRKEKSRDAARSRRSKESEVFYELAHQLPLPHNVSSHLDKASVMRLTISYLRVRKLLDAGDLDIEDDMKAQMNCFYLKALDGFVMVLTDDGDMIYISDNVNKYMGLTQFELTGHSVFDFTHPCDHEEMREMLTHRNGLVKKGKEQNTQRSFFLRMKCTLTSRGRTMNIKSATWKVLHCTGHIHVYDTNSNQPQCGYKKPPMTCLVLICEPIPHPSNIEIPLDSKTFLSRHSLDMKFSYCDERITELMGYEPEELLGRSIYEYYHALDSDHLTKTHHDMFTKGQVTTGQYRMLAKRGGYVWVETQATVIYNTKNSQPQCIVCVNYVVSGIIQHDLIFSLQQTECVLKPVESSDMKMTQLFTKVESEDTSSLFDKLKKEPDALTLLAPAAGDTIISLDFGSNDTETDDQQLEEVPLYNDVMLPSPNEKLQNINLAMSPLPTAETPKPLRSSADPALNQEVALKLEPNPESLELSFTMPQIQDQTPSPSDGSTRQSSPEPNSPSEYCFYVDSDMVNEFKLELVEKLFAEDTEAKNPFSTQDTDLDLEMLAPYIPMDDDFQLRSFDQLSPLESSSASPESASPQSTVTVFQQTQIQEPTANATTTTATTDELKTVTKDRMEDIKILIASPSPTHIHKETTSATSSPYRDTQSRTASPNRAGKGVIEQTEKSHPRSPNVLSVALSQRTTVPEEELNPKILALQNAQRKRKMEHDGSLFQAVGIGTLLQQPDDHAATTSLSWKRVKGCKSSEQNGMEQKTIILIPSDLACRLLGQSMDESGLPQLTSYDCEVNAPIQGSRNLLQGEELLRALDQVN
Procedure, shortened: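 Cis-element reporter constructs were transiently transfected into HepG2 cells, which were treated for 24 h; reporter RNA was reverse-transcribed, amplified, labelled and resolved by capillary electrophoresis.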

[5] = molecular target: Hepatocyte nuclear factor 6 (Homo sapiens) (UniProt Q9UBC0); experiment: ATG_HNF6_CIS: Attagene CIS-FACTORIAL HepG2 Assay for human Hepatocyte Nuclear Factor 6 (HNF6) (AID 2282952); conditions: HepG2 Attagene cis-factorial HNF6 reporter transcription; actives raise or lower the signal
Hepatocyte nuclear factor 6 (Homo sapiens), sequence (Q9UBC0 whole entry, looked up): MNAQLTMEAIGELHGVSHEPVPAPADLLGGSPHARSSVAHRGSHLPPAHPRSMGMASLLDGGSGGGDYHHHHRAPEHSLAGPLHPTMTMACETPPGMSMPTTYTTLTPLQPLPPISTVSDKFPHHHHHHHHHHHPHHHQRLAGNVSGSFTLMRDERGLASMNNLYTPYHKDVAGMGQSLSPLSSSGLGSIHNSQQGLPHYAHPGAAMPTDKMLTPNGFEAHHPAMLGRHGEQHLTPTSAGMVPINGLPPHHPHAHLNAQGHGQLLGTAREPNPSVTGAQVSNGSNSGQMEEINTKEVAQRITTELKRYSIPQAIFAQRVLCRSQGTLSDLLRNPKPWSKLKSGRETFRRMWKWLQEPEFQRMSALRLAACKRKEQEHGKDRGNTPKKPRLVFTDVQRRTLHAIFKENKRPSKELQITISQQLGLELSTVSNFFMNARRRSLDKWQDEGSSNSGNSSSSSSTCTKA
Procedure, shortened: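 HepG2 cells transiently transfected with cis-element-driven multiple reporter transcription units, dosed 24 h; reporter mRNA quantified by RT-PCR, FAM primer extension, HpaI digestion and capillary electrophoresis; bidirectional fit versus DMSO baseline.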

[6] = molecular target: Heat shock factor protein 1 (Homo sapiens) (UniProt Q00613); experiment: ATG_HSE_CIS: Attagene CIS-FACTORIAL HepG2 Assay for human Heat Shock Transcription Factor 1 (HSE) (AID 2282953); conditions: HepG2 HSE cis-reporter, Attagene RNA transcription; actives raise or lower the signal
Heat shock factor protein 1 (Homo sapiens), sequence (Q00613 whole entry, looked up): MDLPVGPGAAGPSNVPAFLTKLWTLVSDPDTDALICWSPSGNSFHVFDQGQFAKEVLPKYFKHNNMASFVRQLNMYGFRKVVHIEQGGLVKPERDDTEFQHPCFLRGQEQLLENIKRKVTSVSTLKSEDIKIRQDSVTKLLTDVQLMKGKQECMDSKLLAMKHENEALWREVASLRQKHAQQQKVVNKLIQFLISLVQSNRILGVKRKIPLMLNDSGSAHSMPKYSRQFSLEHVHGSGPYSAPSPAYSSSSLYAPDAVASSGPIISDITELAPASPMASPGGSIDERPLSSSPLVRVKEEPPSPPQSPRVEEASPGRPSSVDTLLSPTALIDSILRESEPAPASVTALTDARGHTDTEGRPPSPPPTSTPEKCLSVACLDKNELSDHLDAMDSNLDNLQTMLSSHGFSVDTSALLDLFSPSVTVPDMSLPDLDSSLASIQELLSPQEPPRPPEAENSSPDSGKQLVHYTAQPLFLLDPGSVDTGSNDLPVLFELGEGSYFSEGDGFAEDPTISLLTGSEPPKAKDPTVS
Procedure, shortened: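 After a 24 h incubation with test chemical, transfected HepG2 cells were harvested for RNA; reporter transcripts were measured by RT-PCR and capillary electrophoresis. Values reflect gain or loss of signal relative to DMSO.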

[7] = ATG_MRE_CIS: Attagene CIS-FACTORIAL HepG2 Assay for human Metal Responsive Element (MRE) (AID 2282954); conditions: HepG2 MRE cis-reporter transcription, Attagene multiplex; actives raise or lower the signal
Procedure, shortened: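 After a 24 h chemical exposure, transiently transfected HepG2 cells yield RNA whose reporter sequences are amplified, FAM-labelled and sized by capillary electrophoresis. Curves are fitted bidirectionally relative to DMSO.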

[8] = ATG_PBREM_CIS: Attagene CIS-FACTORIAL HepG2 Assay for human Phenobarbital-responsive Enhancer Module (PBREM) (AID 2282955); conditions: HepG2 PBREM cis-reporter, Attagene multiplexed transcription; actives raise or lower the signal
Procedure, shortened: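 Multiplexed cis-reporter readout in human hepatoma HepG2 cells; PBREM-regulated transcript quantified after 24 h exposure by fluorescent RT-PCR fragment analysis. Signal changes up or down fitted relative to DMSO.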

[9] = molecular target: Paired box protein Pax-6 (Homo sapiens) (UniProt P26367); experiment: ATG_Pax6_CIS: Attagene CIS-FACTORIAL HepG2 Assay for human Paired Box 6 (PAX6) (AID 2282956); conditions: HepG2 CIS-FACTORIAL PAX6 reporter transcription, RNA readout; actives raise or lower the signal
Paired box protein Pax-6 (Homo sapiens), sequence (P26367 whole entry, looked up): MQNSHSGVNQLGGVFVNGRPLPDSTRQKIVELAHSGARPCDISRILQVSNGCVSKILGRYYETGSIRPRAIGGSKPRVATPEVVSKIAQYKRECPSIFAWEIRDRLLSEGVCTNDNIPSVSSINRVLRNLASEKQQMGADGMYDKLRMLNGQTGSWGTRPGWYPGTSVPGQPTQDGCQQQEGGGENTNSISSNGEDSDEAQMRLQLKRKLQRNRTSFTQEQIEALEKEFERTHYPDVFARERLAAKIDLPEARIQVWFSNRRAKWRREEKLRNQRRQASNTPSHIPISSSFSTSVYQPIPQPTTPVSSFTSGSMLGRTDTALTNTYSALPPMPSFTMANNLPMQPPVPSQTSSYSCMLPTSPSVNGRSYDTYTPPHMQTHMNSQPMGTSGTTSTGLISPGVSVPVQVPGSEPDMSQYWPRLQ
Procedure, shortened: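 HepG2 cells transiently transfected with cis-promoter-driven multiplexed reporter units sensing endogenous transcription factor activity; 24 h chemical exposure. Reporter mRNA quantified by RT-PCR, 6-FAM labelling, HpaI digestion and capillary electrophoresis; bidirectional fit versus DMSO baseline.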

[10] = ATG_PXRE_CIS: Attagene CIS-FACTORIAL HepG2 Assay for human Pregnane X Receptor Element (PXRE) (AID 2282957); conditions: HepG2 Attagene CIS-FACTORIAL PXRE reporter, mRNA; actives raise or lower the signal
Procedure, shortened: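 HepG2 cells transiently transfected with cis-regulated multiple reporter transcription units; endogenous factor activity measured as reporter mRNA 24 h after dosing. RT-PCR, fluorescent primer extension, HpaI digestion, capillary electrophoresis; bidirectional fit versus DMSO baseline.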

[11] = ATG_PPRE_CIS: Attagene CIS-FACTORIAL HepG2 Assay for human Peroxisome Proliferator-activated Response Element (PPRE) (AID 2282958); conditions: HepG2 PPRE cis-element reporter, Attagene transcription factor profiling; actives raise or lower the signal
Procedure, shortened: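 DMSO served as negative control and baseline for bidirectional curve fitting. Signal came from PPRE-regulated reporter mRNA in HepG2 cells, measured 24 h post-dosing by RT-PCR, 6-FAM primer extension and capillary electrophoresis.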

[12] = molecular target: Transcription factor Sp1 (Homo sapiens) (UniProt P08047); experiment: ATG_Sp1_CIS: Attagene CIS-FACTORIAL HepG2 Assay for human Specificity Protein 1 (Sp1) (AID 2282961); conditions: HepG2 Sp1 cis-reporter transcription, actives raise or lower the signal
Transcription factor Sp1 (Homo sapiens), sequence (P08047 whole entry, looked up): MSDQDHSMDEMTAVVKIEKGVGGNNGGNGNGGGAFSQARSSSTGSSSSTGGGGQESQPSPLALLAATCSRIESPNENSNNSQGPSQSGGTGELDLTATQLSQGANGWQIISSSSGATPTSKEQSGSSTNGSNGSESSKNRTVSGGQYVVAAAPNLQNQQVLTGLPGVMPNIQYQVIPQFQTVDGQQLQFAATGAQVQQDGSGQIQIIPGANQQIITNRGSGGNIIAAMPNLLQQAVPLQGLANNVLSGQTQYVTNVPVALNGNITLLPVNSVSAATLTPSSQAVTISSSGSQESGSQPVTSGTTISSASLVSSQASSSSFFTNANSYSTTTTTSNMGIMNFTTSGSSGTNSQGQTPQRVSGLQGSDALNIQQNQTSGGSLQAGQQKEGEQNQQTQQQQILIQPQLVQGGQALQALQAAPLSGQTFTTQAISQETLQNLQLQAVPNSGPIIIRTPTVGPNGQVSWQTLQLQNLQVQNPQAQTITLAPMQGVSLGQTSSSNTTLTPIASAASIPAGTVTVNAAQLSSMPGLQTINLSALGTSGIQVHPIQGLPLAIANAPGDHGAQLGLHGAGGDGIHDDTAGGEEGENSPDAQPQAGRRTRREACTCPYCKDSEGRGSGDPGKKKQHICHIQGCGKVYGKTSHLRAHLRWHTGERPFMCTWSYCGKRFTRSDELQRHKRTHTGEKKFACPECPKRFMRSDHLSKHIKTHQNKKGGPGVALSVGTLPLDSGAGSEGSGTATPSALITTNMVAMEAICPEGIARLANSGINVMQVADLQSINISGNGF
Procedure, shortened: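 Chemicals are dosed onto HepG2 cells transfected with multiple cis-promoter reporter constructs, and after 24 h reporter RNA is reverse-transcribed, PCR-amplified and resolved by capillary electrophoresis for fluorescence quantitation; activity is scored up or down against DMSO.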

[13] = ATG_SREBP_CIS: Attagene CIS-FACTORIAL HepG2 Assay for human Sterol Regulatory Element Binding (SREBP) (AID 2282962); conditions: HepG2 Attagene cis-factorial SREBP reporter, mRNA; actives raise or lower the signal
Procedure, shortened: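 HepG2 cells transiently transfected with multiplexed cis-promoter reporter units sensing endogenous transcription factors; reporter mRNA measured 24 h after dosing by RT-PCR, 6-FAM labeling, HpaI digestion and capillary electrophoresis. Bidirectional fit versus DMSO.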

[14] = molecular target: Signal transducer and activator of transcription 3 (Homo sapiens) (UniProt P40763); experiment: ATG_STAT3_CIS: Attagene CIS-FACTORIAL HepG2 Assay for human Signal Transducer and Activator of Transcription 3 (STAT3) (AID 2282963); conditions: HepG2, Attagene cis-factorial STAT3 reporter transcription; actives raise or lower the signal
Signal transducer and activator of transcription 3 (Homo sapiens), sequence (P40763 whole entry, looked up): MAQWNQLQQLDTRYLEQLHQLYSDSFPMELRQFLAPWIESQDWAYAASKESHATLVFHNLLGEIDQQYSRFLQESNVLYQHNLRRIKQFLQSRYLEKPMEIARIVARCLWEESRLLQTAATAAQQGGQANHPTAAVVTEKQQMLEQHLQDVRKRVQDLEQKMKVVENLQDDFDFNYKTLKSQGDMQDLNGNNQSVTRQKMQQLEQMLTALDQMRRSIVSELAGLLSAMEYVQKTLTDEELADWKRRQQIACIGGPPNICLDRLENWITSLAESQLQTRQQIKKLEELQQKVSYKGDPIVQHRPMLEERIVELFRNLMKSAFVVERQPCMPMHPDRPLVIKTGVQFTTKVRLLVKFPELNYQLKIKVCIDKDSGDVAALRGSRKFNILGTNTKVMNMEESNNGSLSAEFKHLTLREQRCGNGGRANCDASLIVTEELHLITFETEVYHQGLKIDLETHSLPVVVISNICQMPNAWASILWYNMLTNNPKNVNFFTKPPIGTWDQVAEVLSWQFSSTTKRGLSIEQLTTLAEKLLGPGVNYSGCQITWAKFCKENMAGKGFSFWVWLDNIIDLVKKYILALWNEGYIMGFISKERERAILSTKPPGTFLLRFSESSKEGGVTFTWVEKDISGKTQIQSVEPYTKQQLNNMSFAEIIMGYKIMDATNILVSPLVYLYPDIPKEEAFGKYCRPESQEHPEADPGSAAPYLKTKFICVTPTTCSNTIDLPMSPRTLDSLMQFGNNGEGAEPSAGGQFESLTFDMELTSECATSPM
Procedure, shortened: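 After a 24 h compound incubation, total RNA from MRTU-transfected HepG2 cells was converted to cDNA and reporter sequences PCR-amplified, labelled and profiled by capillary electrophoresis. Gain and loss of signal were referenced to DMSO.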

[15] = ATG_TA_CIS: Attagene CIS-FACTORIAL HepG2 Assay for human TA Basal Promoter (AID 2282964); conditions: HepG2 Attagene CIS-factorial TA basal promoter reporter; actives raise or lower the signal
Procedure, shortened: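 Multiplexed mRNA reporter assay, HepG2, 24 h. Reporter cDNA amplified, 6-FAM primer-extended, HpaI-cut, CE-sized; DMSO = negative control and baseline.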

[16] = ATG_TCF_b_cat_CIS: Attagene CIS-FACTORIAL HepG2 Assay for human T-Cell-Factor with beta-catenin (TCF/b-cat) (AID 2282965); conditions: HepG2 TCF/beta-catenin cis-reporter transcription, actives raise or lower the signal
Procedure, shortened: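 Endogenous transcription factor activity is captured through cis-promoter reporter constructs transiently introduced into human HepG2 liver cells. Induced reporter mRNA is measured after 24 h and fitted bidirectionally relative to DMSO.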

[17] = ATG_GRE_CIS: Attagene CIS-FACTORIAL HepG2 Assay for human Glucocorticoid Response Elements (GRE) (AID 2282947); conditions: HepG2 GRE cis-reporter, Attagene multiplex mRNA; actives raise or lower the signal
Procedure, shortened: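 Assay uses human hepatoma HepG2 cells transfected with cis-promoter reporter units, exposed 24 h. mRNA from reporters detected by RT-PCR plus capillary electrophoresis; DMSO serves as negative control and baseline.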

[18] = ATG_Sox_CIS: Attagene CIS-FACTORIAL HepG2 Assay for human SRY-box transcription factor (SOX) (AID 2282960); conditions: HepG2 Attagene cis-factorial SOX reporter, mRNA; actives raise or lower the signal
Procedure, shortened: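 Fluorescence-labelled cDNA fragments from reporter transcripts, sized by CE, give the signal. Cells: HepG2, transiently transfected with cis-regulated reporter units. Exposure 24 h; DMSO negative control; bidirectional curve fitting.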

[19] = ATG_RORE_CIS: Attagene CIS-FACTORIAL HepG2 Assay for human RAR-related Orphan Receptor Element (RORE) (AID 2282959); conditions: HepG2 Attagene cis-factorial RORE reporter, mRNA; actives raise or lower the signal
Procedure, shortened: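 Transfect HepG2 with MRTUs; treat 24 h; extract RNA; RT with oligo(dT); PCR with reporter-specific primers; 6-FAM primer extension; HpaI digest 2 h at 37 C; capillary electrophoresis. Fit vs DMSO, bidirectional.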

Measured: AC50

CNC(=O)ON=C(SC)C(=O)N(C)C
active: [10] 29.3 µM | [13] 50 µM
not listed: [17] | [18] | [19]
inactive: all other assays above

CNC(=O)ON=C(C)SC
not listed: [8] | [19]
inactive: all other assays above

CCc1cccc(C)c1N(C(=O)CCl)C(C)COC (configuration not stated)
active: [8] 7.5 µM | [10] 0.603 µM
not listed: [11] | [13] | [17] | [19]
inactive: all other assays above

CN(C)[C@@H]1C(=O)C(C(N)=O)=C(O)[C@@]2(O)C(=O)C3=C(O)c4c(O)cccc4[C@@](C)(O)[C@H]3[C@H](O)[C@@H]12
active: [10] 65 µM and 26.5 µM and 34.9 µM
not listed: [4] | [8] | [11] | [17] | [19]
inactive: all other assays above

CCOC(=O)COc1cc(-c2nn(C)c(OC(F)F)c2Cl)c(F)cc1Cl
active: [10] 47.3 µM
not listed: [6] | [13] | [18]
inactive: all other assays above

CCOP(=S)(Oc1cnc(C(C)(C)C)nc1)OC(C)C (configuration not stated)
active: [7] 65.3 µM | [8] 21.2 µM | [10] 1.84 µM | [12] 28.1 µM
not listed: [6] | [13] | [19]
inactive: all other assays above

COP(=O)(NC(C)=O)SC (configuration not stated)
active: [10] 30.5 µM
not listed: [13]
inactive: all other assays above

Source: PubChem BioAssay (EPA / NIEHS)
